# From PubChem BioAssay (Tox21)
# Records with an inconclusive call do not appear. A call without a number means that no potency is given here. Calls of active or inactive are those of the source. Calls follow the shape of the dose curve; as a rule, active = well fitted activation curve with a large enough effect in the repeat runs; inconclusive = weak or mixed curves; inactive = flat fitted curve, though single readings scatter.
# Assay: A CellTox Green Cytotoxicity Assay to monitor cytotoxicity in HepG2 cells - 16 hour (AID 1224876); also: nearly all actives have a fitted effect of over 45% in size
# Settings: CellTox Green fluorescence; series mostly up to 76.8 µM
# Excerpt: National Center for Advancing Translational Sciences [NCATS]
# NIH Chemical Genomics Center [NCGC]
# U.S. Environmental Protection Agency [EPA]
# National Institutes of Environmental Health Sciences [NIEHS]
# National Toxicology Program [NTP]
# Cell-based models are critical for drug discovery. Determining the natural cytotoxic effects resulting from test compounds is an essential research activity. A CellTox Green Cytotoxicity Assay to monitor cytotoxicity in real time of continues cell culture during 40 hours of the compound treatment was used to screen Tox21 10K library compounds in HepG2 cells. CellTox Green Cytotoxicity Assay is a nonlytic, homogeneous, biofluorescent method to measure cytotoxicity in cell culture after experimental manipulation. The assay system uses a proprietary asymmetric cyanine dye that is excluded from viable cells but preferentially stains the dead cell's DNA. […] Viable cells produce no appreciable increases in fluorescence. Therefore, the fluorescence signal produced by the binding interaction with dead cell DNA is proportional to cytotoxicity.
# The mixture of HepG2 cell suspension and reagents were dispensed at 600cells/6 ul/well in 1536-well tissue culture treated black solid bottom plates using a Multidrop dispenser. After the assay plates were incubated at a 37 C/5% CO2 incubator for 5 hours, 23 nL of compounds dissolved in DMSO, positive and negative controls was transferred to the assay plate by a pintool work station. The plates were incubated at 37 C for 40 hours. The fluorescence intensity were measured at 0h, 8h, 16h, 24h, 32h and 40h time points using ViewLux plate reader during compound treatment.
# Potency is read from the fitted curve at half-maximal effect.
SMILES,Potency,cytotoxicity increase
CCC(C)c1cc(C(C)(C)C)c(O)c(C(C)(C)C)c1 (stereo not given),inactive,
CN(C)c1ccc(/C=C/c2ccc([N+](=O)[O-])cc2)cc1,,19.5% [at 6.97 µM] (inactive)
C/C(=C(\CCOP(=O)(O)O)SC(=O)c1ccccc1)N(C=O)Cc1cnc(C)nc1N,,0.668% [at 6.97 µM] (inactive)
CC(C)(C)OCC1CO1 (stereo not given),inactive,
CC(=O)c1ccc2c(c1)N(CCCN(C)C)c1ccccc1S2,inactive,
Nc1ccc(S(=O)(=O)Nc2ccccc2)cc1,inactive,
O=C(c1ccc(F)cc1)C1CCN(CCn2c(=S)[nH]c3ccccc3c2=O)CC1,inactive,
Cc1c(N)cccc1[N+](=O)[O-],inactive,
COc1cc2c(cc1OC)C(C(C(=O)N(CCc1ccc(OC)c(OC)c1OC)CCc1ccc(OC)c(OC)c1OC)c1ccccc1)=NCC2 (stereo not given),inactive,
CC1=CC[C@H](C(C)C)C=C1,inactive,
CCN(CC)CCNc1ccc(CNC=O)c2sc3ccc(OC)cc3c(=O)c12,inactive,
COc1cc(Cl)ccc1Oc1ccc(Cl)cc1Cl,inactive,
CC(=O)c1ccc2c(c1)N(CCCN1CCC(CCO)CC1)c1ccccc1S2,21.3 µM (active),
CCOc1ccc(N)c([N+](=O)[O-])c1,inactive,
c1ccc(-c2ccccn2)nc1,inactive,
CCO[Si](CCCCl)(OCC)OCC,inactive,
C#CCN(C)CCCOc1ccc(Cl)cc1Cl,inactive,
O=C1c2ccccc2S(=O)(=O)N1CCCCN1CCN(c2ncccn2)CC1,inactive,
CCOC(=O)C(F)(F)F,inactive,
CCC(C)(C)CC,inactive,

SMILES,Potency,cytotoxicity increase
CC(COCCO)OCCO (stereo not given),inactive,
C=CCOc1ccccc1OCC(O)CNC(C)C (stereo not given),inactive,
CCOC(=O)C(O)c1ccccc1 (stereo not given),inactive,
C=C(C)C(=O)OCCO,inactive,
C[C@@H]1C[C@H]2O[C@@]3(O[C@@H]2C(C)(C)O)[C@H](O)[C@@]2(C)[C@@H]4CC[C@H]5C(C)(C)[C@@H](O[C@@H]6OC[C@@H](O)[C@H](O)[C@H]6O)CC[C@@]56C[C@@]46CC[C@]2(C)[C@@H]13,inactive,
Cc1cccc(C)c1NC(=O)CN(CC(=O)O)CC(=O)O,inactive,
Cc1ccccc1S(=O)(=O)O,inactive,
CC(C)OC(=O)C(C)N(C(=O)c1ccccc1)c1ccc(F)c(Cl)c1 (stereo not given),inactive,
CN1CCN(C(c2ccccc2)c2ccccc2)CC1,inactive,
O=C(OCCCCCCOC(=O)c1ccccc1)c1ccccc1,inactive,
NCc1ccccc1Sc1ccccc1CO,inactive,
NCCCN1CCOCC1,inactive,
CCn1cc(C(=O)O)c(=O)c2cnc(N3CCNCC3)nc21,inactive,
C[Si](C)(CCCN)O[Si](C)(C)CCCN,inactive,
CCCCCCCC#N,inactive,
NC(N)=NCCC[C@H](N)C(=O)O,,-5.32% [at 6.97 µM] (inactive)
CN(C)CCN(Cc1ccc(Cl)cc1)c1ccccn1,inactive,
C=CC(=O)OCCOCCOC(=O)C=C,inactive,
CCOC(=O)NCCOc1ccc(Oc2ccccc2)cc1,inactive,
CCCCC/C=C\C/C=C\CCCCCCCC(=O)NC(C)c1ccccc1 (stereo not given),inactive,
